Four molecules from PubChem BioAssay AID1252 (The Scripps Research Institute Molecular Screening Center, 2008) can be followed below.

The list shows a part of the results. Unmarked numbers belong to inactive results.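 How the source made its calls: active means over 50% activation at some tested dose; inactive means under 50% activation at every tested dose.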

This assay can be described thus: Hsp70 transcriptional activators, dose response, cell-based, HeLa, Hsp70 promoter luciferase, luminescence, triplicate (AID 1252). Particulars: HeLa hsp70.1pr-luc reporter; series mostly up to 99 µM; activation: at the top concentration.
Take `COCCn1c(C)cc(C(=O)CSc2nc3ccccc3c(=O)n2C(C)COC)c1C` (centres undefined): the “activation” value was -0.3%.
With `COc1ccc(CS(=O)/C(Cl)=C(/Cl)C(=O)Nc2ccc(OC)nc2)cc1` (centres undefined) the figure was -0.5%.
`O=C(/C=C/Sc1ncn[nH]1)c1ccc(Cl)cc1`: the “activation” value was 3.8%.
In the case of `COc1ccc(NC(=O)/C(Cl)=C(/Cl)S(=O)Cc2ccc(C)cc2)cn1` (centres undefined), the “activation” value was 1.6%.
